PAFAH1B3 FP inh: PAFAH1B3 enzyme inhibitors, primary screen, biochemical, fluorescence polarization, human; recombinant PAFAH1B3, FP-rhodamine probe; inhibition, % at 3.39 µM; 340,000 tested, 0.28% active; AID 492972, 2010;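 active means inhibition above the screen-wide average of all tested compounds plus 3 SD, cut at about 25% in these data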;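 further: 0% = enzyme with DMSO only and 100% = wells lacking PAFAH1B3 protein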
pPAFAH FP inh: pPAFAH enzyme inhibitors, primary screen, biochemical, fluorescence polarization, human; Platelet-activating factor acetylhydrolase (Homo sapiens), Q13093; AID 463082, 2010; inhibition, % at 3.39 µM; recombinant pPAFAH, FP-rhodamine probe fluorescence polarization; 330,000 tested, 1.5% active;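 active means inhibition above the mean inhibition across the screen plus 3 SD, cut at about 25% in these data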;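 further: inhibitors block binding of the rhodamine activity-based probe so polarization drops; 0% = enzyme with DMSO and 100% = wells lacking pPAFAH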
PP5 inh: PP5 phosphatase inhibitors, primary screen, biochemical, fluorescence; Serine/threonine-protein phosphatase 5 (Homo sapiens), P53041; purified PP5c, OMFP substrate fluorescence; inhibition, % at 6.7 µM; 320,000 tested, 0.18% active; AID 1987, 2009;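 active means inhibition above the campaign's mean inhibition across all tested compounds plus 3 SD, cut at about 9.5% in these data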;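 further: 0% = DMSO only and 100% = 100 µM cantharidin control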
PP1 inh: PP1-alpha phosphatase inhibitors, primary screen, counter-screen for PP5 inhibitor project, biochemical, fluorescence, OMFP substrate, single point. Serine/threonine-protein phosphatase PP1-alpha catalytic subunit (Homo sapiens), P62136. purified PP1alpha. inhibition, % at 6.7 µM. 320,000 tested, 0.9% active. AID 2235, 2010;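 active means inhibition above the mean inhibition of all tested compounds plus 3 SD, computed separately for each screening campaign, cut at about 15% in these data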
PAFAH2 FP inh: PAFAH2 enzyme inhibitors, primary screen, biochemical, fluorescence polarization, human; Platelet-activating factor acetylhydrolase 2, cytoplasmic (Homo sapiens), Q99487; recombinant PAFAH2, FP-rhodamine activity probe; inhibition, % at 3.39 µM; 340,000 tested, 0.99% active;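 active means inhibition above the mean over all tested compounds plus 3 SD, cut at about 30% in these data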;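 further: inhibitors block probe labeling of enzyme so polarization drops; 0% = enzyme with DMSO and 100% = wells lacking PAFAH2 protein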
PAFAH1B2 FP inh: PAFAH1B2 enzyme inhibitors, primary screen, biochemical, fluorescence polarization, human | 340,000 tested, 1.2% active | recombinant PAFAH1B2, FP-rhodamine activity probe | inhibition, % at 3.39 µM;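 active means inhibition above the mean of all tested compounds plus 3 SD, cut at about 24% in these data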;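 further: 0% = enzyme with DMSO and 100% = wells lacking PAFAH1B2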
Target sequence (P68402 whole entry, looked up): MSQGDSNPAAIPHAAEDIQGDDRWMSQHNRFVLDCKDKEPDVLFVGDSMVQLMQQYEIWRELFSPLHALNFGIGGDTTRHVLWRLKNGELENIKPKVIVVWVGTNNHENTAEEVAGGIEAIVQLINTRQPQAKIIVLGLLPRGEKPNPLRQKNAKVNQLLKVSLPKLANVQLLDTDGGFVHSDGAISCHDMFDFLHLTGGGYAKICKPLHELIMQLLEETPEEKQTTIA
The depositor's hits bear a star; nt = no result given. Shown are actives, neighbours in structure and some others; about 3.4% of the full set was active somewhere.

SMILES	PAFAH1B3 FP inh	pPAFAH FP inh	PP5 inh	PP1 inh	PAFAH2 FP inh	PAFAH1B2 FP inh
CC(C)c1ccc(NC(=O)Nc2cnccn2)cc1	-6	-1	4	-1	4	1
O=C(Cn1cc[n+](CC(=O)c2ccccc2)c1)c1ccccc1	7	13	2	4	1	2
O=C(C1=C[C@H](c2ccccc2)C[C@H](OCc2ccc(CO)cc2)O1)N1CCN(Cc2ccc3c(c2)OCO3)CC1	2	3	1	-1	-2	8
Cc1ccc(NS(=O)(=O)c2ccc(C(=O)NCC(c3ccco3)N3CCCCC3)cc2)cc1 (stereo not drawn)	3	30*	0	1	1	4
COC(=O)Cc1ccc(NC(=S)NCc2ccccc2Cl)cc1	14	28*	3	3	0	5
Cc1ccc(CCNC(=O)C2CC(c3cccc(F)c3)=NO2)cc1 (stereo not drawn)	7	-1	3	2	3	28*
Cc1cc(C(=O)Nc2c(C)nn(Cc3ccccc3Cl)c2C)no1	4	26*	-3	-5	-1	3
COc1cccc(/C=C2/C(=O)NN(c3ccccc3)C2=O)c1	1	nt	nt	nt	25	-1
O=c1cc(-c2ccccc2)[nH]n1-c1ccc([N+](=O)[O-])cc1	14	12	4	16*	14	5
Cc1ccc(C)c(N2CCN(S(=O)(=O)c3ccc4[nH]c(=O)ccc4c3)CC2)c1	1	4	1	12	3	3
Cc1[nH]c2ccccc2c1C(=O)COC(=O)C1CCC(=O)N1 (stereo not drawn)	3	6	1	-3	0	4
COc1ccc(OC)c2[nH]c(C(=O)N/N=C/c3ccccc3O)cc12	42*	19	2	1	30*	34*
Oc1ccc(Cl)cc1N=Nc1ccccc1	10	2	2	-3	9	1
CC(=O)n1cc(N(C(=O)CCl)c2ccccc2)c2ccccc21	12	8	-3	-2	1	5
NS(=O)(=O)c1cccc(NC(=O)COC(=O)CCSc2ccccc2)c1	-1	25*	3	0	-5	15
CCCOC(=O)C1=C(C)NC(=O)NC1c1cccc2ccccc12 (stereo not drawn)	9	nt	nt	nt	-8	5
O=c1cc(O)c2sc3nc(-c4cccnc4)cc(C(F)(F)F)c3c2[nH]1	8	11	3	18*	-2	-3
CC(=O)Nc1cccc(-c2cc(-c3c(Cl)cccc3Cl)no2)c1	-2	28*	2	-8	-2	0
Cc1cc(C(=O)CSc2cccc[n+]2[O-])c(C)n1-c1ccc(Br)cc1	nt	44*	3	-2	nt	nt
CN(c1ccc(Cl)cc1)S(=O)(=O)c1nnc(NC(=O)C(C)(C)C)s1	9	nt	nt	nt	-2	28*
O=C1OC[C@@H]2CCCN2C(=O)[C@H](CC(=O)N(CCO)Cc2ccccc2)C/C=C\C[C@H]1Cc1ccc(F)cc1	5	2	nt	nt	3	33*
O=C(CCN1C(=O)COc2ccccc21)NCCN1CCc2ccccc2C1	2	3	0	-6	-10	-2
CCC(C)(C)C1CCc2c(sc(NC(=O)c3ccccc3C(=O)O)c2C#N)C1 (stereo not drawn)	11	32*	4	11	15	67*
COc1ccc([C@@H]2CC=C(C(=O)O)[C@H](c3ccccc3F)N2S(=O)(=O)c2ccccc2C)cc1	14	5	-1	0	4	11
Cc1ccc(NC(=O)CCS(=O)(=O)c2cccc3nonc23)c(Cl)c1	12	3	1	-3	3	-1
COc1ccccc1C1Nc2ccccc2NC2=C1C(=O)CC(C)(C)C2 (stereo not drawn)	2	1	0	-1	3	4
O=C(O[C@@H]1OC2COC(=O)c3cc(O)c(O)c(O)c3-c3c(cc(O)c(O)c3O)C(=O)O[C@@H]([C@H]1O)[C@@H]2O)c1cc(O)c(O)c(O)c1	37*	75*	3	7	59*	26*

Screening results (PubChem)
